Laboratory results: PubChem BioAssay (NCATS)
Inconclusive results are not listed. Where a call stands in place of a potency, no number is given. A number with no mark means an inactive call. Activity calls are given as the source filed them. The call rests on the fitted dose curve; in most records, active means well fitted curve in the direction sought with a large enough effect; inconclusive means small, poorly fitted or top-dose-only effect, or another doubt; inactive means no such curve, though single readings can be large; an effect the other way counts as inactive or inconclusive. Positions of bridges follow the written chain, without caps; N, C: chain ends. Non-standard residues stand in square brackets, D forms with d. Residues, ends and D or L forms follow the SMILES beside them. ξ: configuration not given here. *: point of attachment. Octanoyl(6-Me) = CCC(C)CCCCC(=O)*; ξThr(3R) = C[C@@H](O)C(N)C(=O)O; dDab = NCC[C@@H](N)C(=O)O; Dab = NCC[C@H](N)C(=O)O

Legend:
[1] = Quantitative High-Throughput drug screen in 47 multiple myeloma cell lines against the NCATS MIPE library collection: KMS12PE_JCRB cell viability assay (AID 1918972); further: nearly all actives have a fitted effect of over 30% in size
Procedure, shortened: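 Approved and investigational drugs from MIPE 4.0 were added by pin tool to 500 cells per well. After 48 hours at 37C, ATP-based CellTiter-Glo luminescence indicated remaining viability.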

[2] = Quantitative High-Throughput drug screen in 47 multiple myeloma cell lines against the NCATS MIPE library collection: KMS20_JCRB cell viability assay (AID 1918973); further: nearly all actives have a fitted effect of over 45% in size
Procedure, shortened: (§1)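 CellTiter-Glo ATP luminescence gave viability after 48 h compound treatment at 37C of 500 multiple myeloma cells per well. Normalisation used DMSO-only wells as 100% and media-only wells as 0% viability; primary qHTS of approved and investigational drugs.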

[3] = Quantitative High-Throughput drug screen in 47 multiple myeloma cell lines against the NCATS MIPE library collection: MOLP8_DSMZ cell viability assay (AID 1918977); further: nearly all actives have a fitted effect of over 45% in size
Procedure, shortened: (§2)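 MIPE 4.0 approved/investigational drugs; 500 cells/well; 48 h 37 °C humidified 5% CO2; CTG luminescence readout; DMSO = 100%, media = 0% viability.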

[4] = Quantitative High-Throughput drug screen in 47 multiple myeloma cell lines against the NCATS MIPE library collection: NCIH929_DSMZ cell viability assay (AID 1918978); further: nearly all actives have a fitted effect of over 35% in size
Procedure, shortened: as §2

[5] = Quantitative High-Throughput drug screen in 47 multiple myeloma cell lines against the NCATS MIPE library collection: KMS12BM_JCRB cell viability assay (AID 1918971); further: nearly all actives have a fitted effect of over 35% in size
Procedure, shortened: (§3)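 qHTS of the MIPE 4.0 collection: 500 myeloma cells/well, 48 h drug exposure at 37C in 5% CO2, then CellTiter-Glo for 5 min at room temperature before luminescence reading.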

[6] = Quantitative High-Throughput drug screen in 47 multiple myeloma cell lines against the NCATS MIPE library collection: KMS26_JCRB cell viability assay (AID 1918975); further: nearly all actives have a fitted effect of over 45% in size
Procedure, shortened: as §3

[7] = Quantitative High-Throughput drug screen in 47 multiple myeloma cell lines against the NCATS MIPE library collection: MMM1_PLB cell viability assay (AID 1918976); further: nearly all actives have a fitted effect of over 35% in size
Procedure, shortened: as §2

[8] = Quantitative High-Throughput drug screen in 47 multiple myeloma cell lines against the NCATS MIPE library collection: KMS21BM_JCRB cell viability assay (AID 1918974); settings: ATP luminescence, 48 h; viability: at 45.8 µM (top of the series)
Procedure, shortened: as §1
Potency means the concentration at half of the fitted maximal effect.

Structure (SMILES) | Potency [1] | Potency [2] | Potency [3] | Potency [4] | Potency [5] | Potency [6] | Potency [7] | Potency [8]
CCC(C)CCCCC(=O)N[C@@H](CCN)C(=O)NC(C(=O)N[C@H](CCN)C(=O)N[C@@H]1CCNC(=O)C([C@@H](C)O)NC(=O)[C@@H](CCN)NC(=O)[C@@H](CCN)NC(=O)[C@@H](CC(C)C)NC(=O)[C@H](Cc2ccccc2)NC(=O)[C@H](CCN)NC1=O)[C@@H](C)O (stereo partly drawn) ({Octanoyl(6-Me)}-[Dab][ξThr(3R)][dDab][dDab][Dab]F[dL][dDab][dDab][ξThr(3R)]; lactam 4-C) | inactive | inactive | inactive | inactive |  |  |  | 
FC(F)c1nc2ccccc2n1-c1nc(N2CCOCC2)nc(N2CCOCC2)n1 |  | 0.332 µM (active) | 0.132 µM (active) | 0.105 µM (active) | 1.66 µM (active) | 0.743 µM (active) | 0.526 µM (active) | 
Cn1cc(C2=C(c3c4n(c5ccccc35)CCC(CN)C4)C(=O)NC2=O)c2ccccc21 (stereo not drawn) | 8.33 µM (active) | 6.62 µM (active) | 13.2 µM (active) | 7.43 µM (active) | 14.8 µM (active) | 18.7 µM (active) | 20.9 µM (active) | 7.43 µM (active)
COc1ccc(S(=O)(=O)Nc2cccnc2Nc2ccc(O)cc2)cc1 |  | 0.0833 µM (active) | 1.18 µM (active) | 1.18 µM (active) | 0.0743 µM (active) | 2.64 µM (active) | 1.48 µM (active) | 
COc1cc(C(C)C)c(Oc2cnc(NC(CO)CO)nc2N)cc1I |  |  | inactive | inactive | inactive | 2.64 µM (active) |  | 0.662 µM (active)
CC(Oc1ccc(O)cc1)(P(=O)(O)O)P(=O)(O)O | inactive |  | inactive | inactive |  | inactive | inactive | 
O=C(NCc1ccccc1)[C@H](Cc1ccccc1)NC(=O)[C@@H]1O[C@@H]1C(=O)NCCc1ccc(O)cc1 | 23.5 µM (active) |  |  | inactive |  |  | 20.9 µM (active) | 
Cc1noc(-c2ccc(CSCCC(=O)O)cc2)c1NC(=O)OC(C)c1ccccc1Cl (stereo not drawn) |  |  | inactive | inactive | inactive | inactive |  | 
C[C@H]1O[C@H](O[C@H]2[C@H](O)[C@@H](O)[C@@H](O[C@H]3[C@H](O)[C@@H](O)C(O)O[C@H]3CO)O[C@H]2CO)[C@H](O)[C@@H](O)[C@H]1N[C@H]1C=C(CO)[C@@H](O)[C@H](O)[C@@H]1O (stereo partly drawn) |  |  | inactive |  |  | inactive |  | 
Cc1cnc(Nc2ccc(CN3CCOCC3)cc2)nc1Nc1cccc(S(=O)(=O)NC(C)(C)C)c1 |  | 2.64 µM (active) | 2.09 µM (active) | 1.66 µM (active) | 3.32 µM (active) | 13.2 µM (active) | 10.5 µM (active) | 
c1ccc2c(Oc3nc(Nc4ccc(N5CCOCC5)cc4)c4ncn(C5CCCCC5)c4n3)cccc2c1 |  |  | inactive |  | 16.6 µM (active) |  | 13.2 µM (active) | 
Cc1ccc([N+](=O)[O-])cc1S(=O)(=O)N(C)N=Cc1cnc2ccc(Br)cn12 | 0.0209 µM (active) |  | 0.0083 µM (active) |  | 0.0662 µM (active) | 0.0235 µM (active) | 0.0833 µM (active) | 
COc1ccc(C(C)=O)c(O)c1 |  | inactive | inactive | inactive |  |  |  | 
Cc1ccc(-n2[nH]c(C)c(N=Nc3cccc(-c4cccc(C(=O)O)c4)c3O)c2=O)cc1C | inactive |  | 23.5 µM (active) |  | 23.5 µM (active) |  | 20.9 µM (active) | 
COc1cc(C)c(Sc2cnc(NC(=O)c3ccc(CNC(C)C(C)(C)C)cc3)s2)cc1C(=O)N1CCN(C(C)=O)CC1 (stereo not drawn) | 5.26 µM (active) | 3.72 µM (active) | 8.33 µM (active) | 3.32 µM (active) | 16.6 µM (active) | 16.6 µM (active) | 7.43 µM (active) | 
CCCCCN=C(N)NN=Cc1c[nH]c2ccc(OC)cc12 |  |  |  | 13.2 µM (active) | 6.62 µM (active) | 10.5 µM (active) |  | 
O=C(C=CC=Cc1ccc2c(c1)OCO2)N1CCCCC1 |  |  | inactive | inactive | inactive |  |  | 
C[C@]12CCC(=O)C=C1[C@@H]1CC1[C@H]1[C@H]3[C@@H]4C[C@H]4[C@@]4(CCC(=O)O4)[C@@]3(C)CC[C@H]12 (stereo partly drawn) |  | inactive | inactive | inactive |  |  |  | 
C=C(C)[C@@H]1CC[C@]2(C(=O)O)CC[C@]3(C)[C@H](CC[C@@H]4[C@@]5(C)CC[C@H](O)C(C)(C)[C@@H]5CC[C@]43C)[C@@H]12 |  |  | inactive | inactive |  |  |  | 
C=C[C@@H]1CN2CCC1C[C@H]2[C@H](O)c1ccnc2ccc(OC)cc12 (stereo partly drawn) |  |  | inactive | inactive | inactive |  |  | 

Structure (SMILES) | Potency [1] | Potency [2] | Potency [3] | Potency [4] | Potency [5] | Potency [6] | Potency [7] | Potency [8]
NC(=O)c1cccc(-c2cccc(OC(=O)NC3CCCCC3)c2)c1 | inactive | inactive | inactive | inactive | inactive |  |  | 
C[C@](Cc1c[nH]c2ccccc12)(NC(=O)OC1C2CC3CC(C2)CC1C3)C(=O)NC[C@H](NC(=O)CCC(=O)O)c1ccccc1 (stereo partly drawn) |  |  | inactive |  | inactive | inactive |  | inactive
CC[C@H]1OC(=O)[C@H](C)[C@@H](O[C@H]2C[C@@](C)(OC)[C@@H](O)[C@H](C)O2)[C@H](C)[C@@H](O[C@@H]2O[C@@H](C)C[C@H](N(C)C)[C@@H]2O)[C@](C)(O)C[C@@H](C)C(=O)[C@H](C)[C@@H](O)[C@]1(C)O | inactive |  | inactive | inactive |  | inactive |  | inactive
C[C@@H](NCc1cc2ccccc2[nH]1)c1cccc2ccccc12 |  | inactive | inactive | inactive | inactive |  |  | 
O=C(NC1CC1)c1cccc(-c2ccc3c(NC(=O)C4CC4)n[nH]c3c2)c1 | inactive |  |  | 16.6 µM (active) | 8.33 µM (active) |  |  | 
O=C(O)C=Cc1ccc(Cn2ccnc2)cc1 | inactive |  | inactive | inactive | inactive | inactive |  | 
COc1cccc2c1C(=O)c1c(O)c3c(c(O)c1C2=O)C[C@@](O)(C(C)=O)C[C@H]3O[C@H]1C[C@H](N)[C@H](O)[C@H](C)O1 |  | 0.0526 µM (active) | 0.132 µM (active) | 0.0469 µM (active) | 0.0662 µM (active) | 0.296 µM (active) | 0.166 µM (active) | 
Cc1ccccc1C(=O)Nc1ccc(C(=O)N2CCCC(O)c3cc(Cl)ccc32)c(C)c1 (stereo not drawn) |  |  | inactive |  | inactive |  |  | 
C[C@H](CCC(=O)O)[C@H]1CCC2C3C[C@H](O)[C@@H]4C[C@H](O)CC[C@]4(C)C3CC[C@@]21C (stereo partly drawn) | inactive | inactive |  | inactive |  | inactive | 0.833 µM (active) | 
CN[C@H](CC(C)C)C(=O)N[C@H]1C(=O)N[C@@H](CC(N)=O)C(=O)N[C@@H]2C(=O)N[C@H]3C(=O)N[C@H](C(=O)N[C@H](C(=O)O)c4cc(O)cc(O)c4-c4cc3ccc4O)[C@H](O)c3ccc(c(Cl)c3)Oc3cc2cc(c3O[C@@H]2O[C@H](CO)[C@@H](O)[C@H](O)[C@@H]2O[C@H]2C[C@](C)(N)[C@H](O)[C@H](C)O2)Oc2ccc(cc2Cl)[C@H]1O | inactive |  | inactive | inactive |  |  |  | 
O=C(Nc1ccc(Oc2ccnc3[nH]ccc23)c(F)c1)c1cccn(-c2ccc(F)cc2)c1=O | inactive | inactive |  |  |  |  |  | 
O=C1c2cccc(O)c2C(=O)c2c(O)cc(CO)cc21 | inactive | inactive |  | inactive |  |  |  | 
COc1cc2c(cc1OC)[C@@H]1C(=O)c3ccc4c(c3O[C@@H]1CO2)C=CC(C)(C)O4 |  | 6.62 µM (active) | 11.8 µM (active) | 0.662 µM (active) | 0.418 µM (active) | 9.35 µM (active) | 0.0187 µM (active) | 0.0662 µM (active)
CC(=O)C1=C(O)C=C2Oc3c(C(C)=O)c(O)c(C)c(O)c3C2(C)C1=O (stereo not drawn) |  |  |  | inactive | inactive |  |  | 
CC(C)C[C@H](NC(=O)[C@@H](NC(=O)c1cccc(-c2ccccc2)n1)[C@@H](C)O)B(O)O | 0.0105 µM (active) | 0.0332 µM (active) | 0.0296 µM (active) | 0.0118 µM (active) | 0.0372 µM (active) | 0.0418 µM (active) | 3.72 µM (active) | 
CC(C)c1cc(C(C)C)c(CC(=O)NS(=O)(=O)Oc2c(C(C)C)cccc2C(C)C)c(C(C)C)c1 | 6.62 µM (active) |  | 20.9 µM (active) | inactive | 16.6 µM (active) |  | 33.2 µM (active) | 
CC(C)N(CC[C@H](c1ccccc1)c1cc(CO)ccc1O)C(C)C | inactive |  | inactive | inactive | inactive |  |  | 
CC(C)n1cnc2c(NCCc3ccc(O)cc3)nc(-c3csc4ccccc34)nc21 |  | 7.43 µM (active) |  |  |  | 11.8 µM (active) |  | 
O=C(O)[C@H](CC(=O)N1C[C@@H]2CCCC[C@H]2C1)Cc1ccccc1 |  | inactive |  | inactive |  |  |  | 
CCc1cc(C(C)=NOCc2ccc(C3CCCCC3)c(C(F)(F)F)c2)ccc1CN1CC(C(=O)O)C1 |  |  | inactive |  | 18.7 µM (active) |  |  | 
